Structures are written as SMILES. This is part of a sample that, as a whole, favours compounds with a hit. Of some 79,000 tested, about 15% had one in any assay. A number with no mark means an inactive call. The source made the active and inactive calls. Cut-off read from the data, not from the text of the source: active = growth inhibition above about 70%; inactive = the rest.

Assay [1] can be described thus: NCI Yeast Anticancer Drug Screen. Data for the rad50 strain (AID 155).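 Note: 0% = growth of vehicle-only cultures of the same strain.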 As to conditions: S. cerevisiae rad50 strain growth inhibition; at 50.0 µM; stronger effect = higher value. In short, it runs like this: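 Genetically altered yeast (DNA repair pathway); compound treatment; growth inhibition vs vehicle ctrl.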
The nature of assay [2]: NCI Yeast Anticancer Drug Screen. Data for the mec2-1 strain (AID 157). As to conditions: S. cerevisiae mec2-1 strain, at 50.0 µM, stronger effect = higher value. The gist of the method:
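Strain: mec2-1 (DNA repair/cell cycle alteration). Compound exposure, then growth measured; inhibition expressed relative to vehicle.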

Assay [3] in a line: NCI Yeast Anticancer Drug Screen. Data for the cln2 rad14 strain (AID 165).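 Note: 0% = growth equal to vehicle treated cultures.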 As to conditions: S. cerevisiae cln2 rad14 strain, at 50.0 µM, stronger effect = higher value. In short, it runs like this: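 Compounds are applied to the cln2 rad14 yeast strain, and growth is then compared with that of vehicle-treated cultures to give inhibition.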
Assay [4] in a line: NCI Yeast Anticancer Drug Screen. Data for the mlh1 rad18 strain (AID 175). Particulars: S. cerevisiae mlh1 rad18 strain growth inhibition; at 50.0 µM; stronger effect = higher value. In short, it runs like this:
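Read-out is yeast growth inhibition, calculated against vehicle-only controls. The compound was applied to a strain engineered with DNA damage repair alterations.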

Assay [5] is described as follows: NCI Yeast Anticancer Drug Screen. Data for the bub3 strain (AID 167). Particulars: S. cerevisiae bub3 mutant strain, at 50.0 µM, stronger effect = higher value. In short, it runs like this:
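Yeast carrying a defined mutation is treated with each compound, and growth is compared with that of vehicle-exposed cells to give inhibition.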

A short description of assay [6]: NCI Yeast Anticancer Drug Screen. Data for the sgs1 mgt1 strain (AID 161).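 Note: 0% = growth of cultures given vehicle only.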 As to conditions: S. cerevisiae sgs1 mgt1 strain, at 50.0 µM, stronger effect = higher value. In short, it runs like this:
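Read-out: growth inhibition vs vehicle controls. Cells: mutant yeast strain deficient in DNA damage repair.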

Take `NCCNc1ncnc2ccccc12`: the growth inhibition was -13.1% in assay [1], 16.1% in assay [2], -11.6% in assay [3] and -5.2% in assay [4].

Turning to `CCCNC(=S)NNC(N)=O`, the growth inhibition was 2.5% in assay [1]; 7.35% in assay [2]; 6.15% in assay [3]; -11.2% in assay [5]; 12.2% in assay [4].

Consider `Cc1cccc(NCN2C(=O)c3ccccc3C2=O)c1`, for which the growth inhibition in assay [1] was -1.8%; in assay [2], 8.75%; in assay [3], -16.4%; in assay [5], 18.7%; in assay [4], -1.7%.

Regarding `COc1ccc(OC)c(C(C)=O)c1`, the growth inhibition in assay [1] was -59%; in assay [2], -66%; in assay [3] it was 1.75%; in assay [5], -34.2%; in assay [4], -29.4%.

As to `ClC(Cl)(Cl)c1ccc(C2OCCO2)cc1`, the growth inhibition was -17.8% in assay [1]; -6.8% in assay [2]; -26.6% in assay [3]; -22% in assay [5]; -0.3% in assay [4].

For `C/C(CC(=O)Nc1cccc(Cl)c1C)=N\NC(=O)c1ccncc1`, the growth inhibition is 6.05% in assay [1]; -2.3% in assay [2]; -2% in assay [3]; -0.5% in assay [5]; 0.95% in assay [4].

Regarding `COc1cccc2c1C(=O)c1c(O)c3c(c(O)c1C2=O)C[C@@](O)(C(C)=O)CC3S(=O)(=O)O` (some centres undefined), the growth inhibition was -14% in assay [1]; -7.45% in assay [2]; -8.85% in assay [3]; -14.9% in assay [5]; 9.7% in assay [4].

With `CN(C)CCCN=c1c2ccccc2n(C)c2[nH]c(=O)n(C)c(=O)c12`, the growth inhibition is -32.1% in assay [1]; -0.75% in assay [2]; -9.2% in assay [3]; 0.05% in assay [5]; -6.85% in assay [4].

For `CCCCCCCCCCCCP(=O)(O)O`, the growth inhibition in assay [1] was -8.2%; in assay [2], -24.1%; in assay [3], -9.65%; in assay [5], 6.35%; in assay [4], -10.9%.

Take `COC(=O)c1cc2ccccc2[nH]1`: the growth inhibition was 4% in assay [1]; 8% in assay [2]; -15.3% in assay [3]; -11.9% in assay [5]; -13.8% in assay [4].

As to `Cn1c(=O)c2[nH]c(/N=N/N3CCN(CCO)CC3)nc2n(C)c1=O`, the growth inhibition is 20.1% in assay [1]; -14.8% in assay [2]; -34% in assay [3]; -45.6% in assay [5]; 9.35% in assay [4].

`CCOC(=O)C(N=Nc1ccc(C)cc1Br)C(C)=O` (centres undefined): the growth inhibition in assay [1] was 16.2%; in assay [6] it was 24.9%; in assay [3] it was 15.6%; in assay [5], 22.4%; in assay [4] it was 24.1%.

`COc1cccc(C2CC(C)=Nc3c(ccc4c3C(=O)c3ccccc3C4=O)N2)c1O` (centres undefined): the growth inhibition was 1.2% in assay [1]; 24.6% in assay [6]; 7.8% in assay [3]; 11.8% in assay [5]; 14.8% in assay [4].

On to `O=C1/C(=C/c2ccc3c(c2)OCO3)CCC1CN1CCOCC1` (centres undefined), for which the growth inhibition in assay [1] was 91.2% (active); in assay [6] it was 90.8% (active); in assay [3], 92.7% (active); in assay [5], 90.2% (active); in assay [4], 90.5% (active).

On to `[Cu+2].[NH-]C(Cc1ccc(O)cc1)C(=O)O.[NH-]C(Cc1ccc(O)cc1)C(=O)O` (centres undefined), for which the growth inhibition was 13.1% in assay [1]; -12.6% in assay [6]; 15.2% in assay [3]; 1.65% in assay [5]; 5% in assay [4].

`O=C(O)c1cccc(Sc2ccccc2)c1`: the growth inhibition in assay [1] is -0.05%; in assay [6], 8.25%; in assay [3], -0.85%; in assay [5], -18.9%; in assay [4], 16.6%.

As to `O=C(NCc1cccnc1)C1COc2cc(-c3cc(=O)c4ccccc4o3)ccc2O1` (centres undefined), the growth inhibition in assay [1] is -9.55%; in assay [6] it was -23.9%; in assay [3], -5.25%; in assay [5], -6.95%; in assay [4], -49%.

For the molecule `COc1c2occc2c(S(=O)(=O)O)c2ccc(=O)oc12`, the growth inhibition in assay [1] is -12.5%; in assay [6] it was 6.45%; in assay [3], 3.75%; in assay [5] it was -40.6%; in assay [4], 2.7%.

As to `NCCC(=O)O`, the growth inhibition was 5.95% in assay [1]; -8.25% in assay [6]; 12.1% in assay [3]; -13.8% in assay [5]; 16.9% in assay [4].

As for `Cn1nc(C(F)(F)C(F)(F)C(F)(F)F)nc1C(F)(F)C(F)(F)C(F)(F)F`, the growth inhibition in assay [1] was 12.6%; in assay [6] it was 4.45%; in assay [3], -3.75%; in assay [5] it was -2.15%; in assay [4], 10.6%.

With `COc1ccc(CSC(=S)Nc2ccc(F)c(C)c2)cc1`, the growth inhibition in assay [1] was 20.8%; in assay [6], 17.1%; in assay [3] it was 28.1%; in assay [5] it was 5.1%; in assay [4], 10.6%.

`CCCCCC1SCC(=O)N1c1nncs1` (centres undefined): the growth inhibition in assay [1] was -1.7%; in assay [6], 14.3%; in assay [3], 5.85%; in assay [5], 6.65%; in assay [4] it was 12.5%.

As to `COc1ccc(NC(=O)CC(=O)N2N=C(N(CCC#N)c3ccc(Cl)cc3)CC2c2ccccc2)cc1` (centres undefined), the growth inhibition in assay [1] was 16.5%; in assay [6] it was -1.55%; in assay [3], 7.5%; in assay [5] it was 2.05%; in assay [4] it was -6.05%.

Values taken from PubChem BioAssay (NCI).
